From PubChem BioAssay
Compounds with a hit are over-represented: about 4.6% of the library has one in this group of screens.
TRHR PAM: allosterically enhances the human TRH receptor; TRHR cells, fluo-8 calcium fluorescence, EC20 TRH enhancement; enhancement, % at 2 µM; hit rate 0.66% among 360,000; in the data active means enhancement above about 30%
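TRHR-expressing cells loaded with fluo-8 calcium dye were read kinetically (ex 480/em 530) during compound addition, then stimulated with an EC20 of TRH (10 nM final). Enhancement of the Gq-mediated intracellular calcium response was scored.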
D1 ag: human D1 receptor agonism; HEK293 T-REx D1 cells, calcium flux, agonist mode; activation, % at 2 µM; hit rate 1% among 360,000
Target sequence (P21728 whole entry, looked up): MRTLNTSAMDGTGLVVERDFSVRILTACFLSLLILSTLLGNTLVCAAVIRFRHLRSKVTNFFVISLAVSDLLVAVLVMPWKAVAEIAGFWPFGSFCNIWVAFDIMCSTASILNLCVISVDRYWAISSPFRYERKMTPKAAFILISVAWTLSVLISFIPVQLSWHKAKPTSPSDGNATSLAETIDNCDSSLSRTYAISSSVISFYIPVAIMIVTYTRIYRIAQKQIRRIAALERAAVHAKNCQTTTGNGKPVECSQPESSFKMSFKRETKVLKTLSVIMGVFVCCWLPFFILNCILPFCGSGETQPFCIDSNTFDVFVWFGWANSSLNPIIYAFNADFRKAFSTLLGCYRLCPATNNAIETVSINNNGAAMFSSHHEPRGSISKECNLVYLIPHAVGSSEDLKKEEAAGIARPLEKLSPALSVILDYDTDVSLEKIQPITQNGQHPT
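Tetracycline-induced HEK293 TREx D1 cells, force-coupled to calcium signalling, were dye-loaded with a no-wash calcium kit. Compound was pin-added after a 10 s baseline. Fluorescence was read kinetically at 1 cycle/s for 180 s, with calcium rises flagged as agonism.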
D1 antagonist: antagonists of human D1 dopamine receptor. P21728. HEK293 TREx D1 cells, calcium flux, dopamine EC80; active compounds read low. activity change, negative = inhibition, % at 10 µM. hit rate 3.2% among 360,000. AID 504652; in the data active means activity change below about -30%
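Tetracycline-induced HEK293 T-REx cells with force-coupled D1 receptor were loaded with a no-wash calcium dye. Compound was added after a 10 s baseline and read kinetically for 180 s; EC80 dopamine was then added and calcium flux followed another 180 s.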
TRHR agonist: activates the human TRH receptor | P34981 | TRHR cells, calcium flux fluo-8, FDSS agonist mode | activation, % at 2 µM | hit rate 0.18% among 360,000
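TRHR-expressing cells loaded with fluo-8 calcium dye; 23 nL library compound pin-transferred, kinetic FDSS fluorescence (Ex 480/Em 530) recorded about 180 s for agonist-induced calcium release, before a 10 nM TRH EC20 addition for potentiator mode.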
D1 potentiator: enhances dopamine response at the human D1 receptor | HEK293 TREx D1 cells, calcium flux, dopamine EC20 potentiation | potentiation, % at 10 µM | hit rate 0.036% among 360,000 | AID 504651; in the data active means potentiation above about 30%
Hits are given with their value; - = inactive; . = no result given. Unless noted, no stated cut-off is given here; in the data, active means activation above about 30%; inactive means the rest.

SMILES	TRHR PAM	D1 ag	D1 antagonist	TRHR agonist	D1 potentiator
CCN(CC)c1ccc2c(c1)OC(N)=C(C#N)C2c1cccnc1 (stereo not given)	-	86	-	-	-
COc1ccc(OCC(=O)Nc2nc3ccc(NC(C)=O)cc3s2)cc1	-	-	-	-	-
CCCCC1CCC(C(=O)N2CC(=O)Nc3ccc(C)cc3C2c2ccc(F)cc2)CC1 (stereo not given)	-	-	-53	-	-
CC(C)N=c1c([N+](=O)[O-])nn(C)n1O	-	-	-58	-	-
Fc1ccc(-[n+]2nc(Nc3ccccc3)sc2-c2c(Cl)cccc2Cl)cc1	-	49.3	-	-	-
COc1ccc(C(=O)OCC(=O)NCC2CCCCC2)c(OC)c1	-	-	-	-	-
CCOC(=O)Cc1c(C)nc(N)[nH]c1=O	-	-	-31	-	-
CCOc1cccc(CC(=O)N2CCc3c([nH]c4ccccc34)C2c2ccccc2)c1OCC (stereo not given)	-	-	-	-	-
COc1ccccc1NC(=O)COC(=O)c1c[nH]c2ccccc12	-	-	-	-	-
COc1cccc(Cn2c(N)c(C#N)c3nc4ccccc4nc32)c1OC	-	-	-42.9	-	-
CC(Oc1ccccc1)C(=O)Nc1ccc(C(N)=O)cc1 (stereo not given)	-	-	-	-	-
N#CCc1c(C#N)c(N)nc(N2CCN(C=O)CC2)c1C#N	-	-	-	-	-
COc1ccc(NC(=O)CCCN2C(=O)COc3ccc(C)cc32)cc1OC	-	-	-46	-	-
N#CCCN(Cc1cccnc1)S(=O)(=O)c1ccc2ccccc2c1	-	-	-36.6	-	-
O=C(O)COc1ccc(/C=N/NC(=O)COc2nsnc2N2CCOCC2)cc1	-	-	-	-	-
CN1Cc2c(N3CCOCC3)nc3sc(C#N)c(N)c3c2CC1(C)C	-	-	-	-	-
Cc1ccc(-n2c(C)cc(C=C(C#N)C#N)c2C)cc1	-	-	-46	-	-
Cc1cccc(C)c1NC(=O)c1ccc2nc(CCc3ccccc3)oc2c1	-	-	-	-	-
COc1ccc(CNC(=O)c2ccc3nc(CCc4ccccc4)oc3c2)cc1	-	53.1	-	-	-
N=c1c2c3c(sc2ncn1Cc1ccco1)CCCCC3	-	-	-35	-	-
CCOC(=O)c1c(C)oc2nc(C)nc(NCCc3ccc(OCC)cc3)c12	-	-	-	-	-
Cc1ccc(NC(=O)c2cnc(SCC(=O)N3CCOCC3)n(C)c2=O)cc1	-	-	.	-	-
O=C(NCc1nnc(-c2nc3ccccc3[nH]2)o1)C1CCCCC1	-	-	-	-	-
CC(C)(C)C1CCc2c(sc(NC(=O)c3cccs3)c2C(N)=O)C1 (stereo not given)	-	-	-	-	33
N#Cc1c(C(F)(F)F)cc(-c2ccc(F)cc2)nc1SCC(=O)O	-	-	-	-	-
SMILES	TRHR PAM	D1 ag	D1 antagonist	TRHR agonist	D1 potentiator
CO/N=C\CC(=O)Nc1ccc(Cl)c(Cl)c1	-	-	-30	-	-
CCC1CN(C(=O)N2CCC(C(=O)N3CCN(c4ccccc4F)CC3)CC2)c2ccccc2O1 (stereo not given)	-	-	-	-	-
COc1ccc(OC)c(CCNC(=O)c2cc3c(=O)oc4ccc(C)cc4c3s2)c1	-	-	-	-	-
CN1CCc2c(sc3c2c(=O)n(-c2ccc(Cl)cc2)c2nncn32)C1	-	-	-60	-	-
O=[N+]([O-])c1ccc(Cl)c(-c2ccc(/C=N/n3cnnc3)o2)c1	-	-	-42	-	-
CCSC1=NC2(CCN(C(=O)NC3CCCCC3)CC2)N=C1c1ccc(C)c(C)c1	-	-	-	-	-
COCC(C)N1CC(O)=C(c2nc(-c3ccc(Cl)cc3)cs2)C1=N (stereo not given)	-	-	-31	-	-
CCOc1ccc(CC(=O)NCCc2sc3nc(-c4ccc(F)cc4)nn3c2C)cc1	43	-	.	-	-
O=C(Cn1c(=O)n(Cc2nc(-c3ccccc3)no2)c(=O)c2ccccc21)Nc1cccc(C(F)(F)F)c1	-	-	-	-	-
CCN(CC)CCn1c(=O)n(-c2ccc(Cl)cc2)c(=O)c2c3c(sc21)CN(C)CC3	-	-	-	-	-
COc1ccc(CNC(=O)CSCc2ccc(C)cc2)c(OC)c1	-	-	-	-	-
CCc1ccc(-n2nc(CO)c(C(=O)NCCOC)n2)cc1	-	-	-	-	-
CC(=O)NC12CC3CC(C1)CC(C(=O)N1CCN(S(=O)(=O)c4ccc(Cl)s4)CC1)(C3)C2	-	-	-	-	-
COc1cccc(N(CC(=O)N2CCC(C)CC2)S(=O)(=O)c2ccc(C)cc2)c1	-	-	-	-	-
O=C1CC(c2c[nH]c3ccccc23)C(=O)N1c1ccccc1 (stereo not given)	-	-	-34	-	-
CC(C)OCCCNC(=O)Cc1ccc(NC(=O)N2CCCCc3ccccc32)cc1	36	-	-	-	-
CCCNC(=O)Cn1nc(-c2ccc(F)cc2)c2cnc3ccc(F)cc3c21	-	-	-	-	-
COc1ccc(C2c3c4c(n(C)c3CCN2C)CCN(C)C4c2ccc(OC)cc2)cc1 (stereo not given)	-	-	-31	-	-
CCOc1ccc(NCc2cccn2-c2nnc(N3CCC(C(=O)NCCc4ccc(OCC)c(OCC)c4)CC3)s2)cc1	-	-	-	-	-
Cc1ccc(NC2=CC(=O)CC(C)(C)C2)cc1F	-	-	-	-	-
O=C(c1ccc(CS(=O)Cc2ccc(Cl)cc2)o1)N1CCN(c2ccccn2)CC1 (stereo not given)	-	-	-36.4	-	-
Cc1ccccc1NC(=O)c1c(NC(=O)c2ccncc2)sc2c1CCC(C(C)(C)C)C2 (stereo not given)	-	-	-	-	-
Cc1ccc(NC(=O)CCS(=O)(=O)c2cccc3nsnc23)c(C)c1	-	-	-	-	-
COc1ccc(Cc2nc3c4cnn(-c5cccc(F)c5)c4ncn3n2)cc1	-	-	-	-	-
CC(=O)N1CCN(Cc2ccc(Br)s2)CC1	30.3	-	-	-	-
SMILES	TRHR PAM	D1 ag	D1 antagonist	TRHR agonist	D1 potentiator
COc1ccc(CCNC(=O)CCCn2c(=O)c3ccccc3n(Cc3cccc(Cl)c3)c2=O)cc1OC	-	-	-	-	-
O=C(OCCN1C(=O)c2cccc3c(N4CCOCC4)ccc(c23)C1=O)c1ccc(Cl)cc1Cl	-	165.3	-37.4	71.1	-
COc1ccc(OC)c(-c2cc(C(F)(F)F)c3c(n2)sc2c(O)cc(=O)[nH]c23)c1	-	-	-	-	-
CSc1ccc(/C=N/NC(=O)CN2CCN(Cc3ccc(Cl)cc3)CC2)cc1	-	38.4	-	-	-
O=C(/C=C/c1cccc(O)c1)c1cccnc1	-	-	-	-	-
Cc1ccc(CNC(=O)c2nc(SCc3ccc(C)cc3)ncc2Cl)cc1	-	-	-	-	-
CN(Cc1ccccc1)C(=O)CSc1nc(-c2ccc(F)cc2)cc(C(F)(F)F)n1	-	-	-	-	-
CNc1nc(-c2ccc(S(=O)(=O)N3CCCCC3)cc2)cs1	-	-	-33	-	-
